“And” between values parts separate entries of the source, which are not always exact repeats. Equal values may be shown once. The panel holds about 83,000 compounds, 20% with a hit somewhere; the sample as a whole holds those more often.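 A percent growth of 40 corresponds to 60% growth inhibition; 0 means no net growth; -100 means all cells died. Active threshold: below 10.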 The source made the active and inactive calls.
What was measured:
Assay in all cases: NCI-60 one-dose screen, 48 h (100 = growth as untreated, 0 = no growth, -100 = all killed)
[1] = system: DU-145 prostate; conditions: 10 µM unless noted
[2] = system: K-562 leukemia; conditions: 10 µM unless noted
[3] = system: MALME-3M melanoma; conditions: 10 µM unless noted
[4] = system: RXF 393 renal; conditions: 10 µM unless noted
[5] = system: SF-268 CNS; conditions: 10 µM unless noted
[6] = system: SF-295 CNS; conditions: 10 µM unless noted
[7] = system: SF-539 CNS; conditions: 10 µM unless noted
[8] = system: UACC-257 melanoma; conditions: 10 µM unless noted
[9] = system: M14 melanoma; conditions: 10 µM unless noted
[10] = system: HCT-15 colon; conditions: 10 µM unless noted
[11] = system: HT29 colon; conditions: 10 µM unless noted
[12] = system: SNB-75 CNS; conditions: 10 µM unless noted
[13] = system: U251 CNS; conditions: 10 µM unless noted
[14] = system: PC-3 prostate; conditions: 10 µM unless noted
[15] = system: SK-MEL-5 melanoma; conditions: 10 µM unless noted
[16] = system: UACC-62 melanoma; conditions: 10 µM unless noted
[17] = system: LOX IMVI melanoma; conditions: 10 µM
[18] = system: SK-MEL-28 melanoma; conditions: 10 µM unless noted
[19] = system: MDA-MB-231 breast; conditions: 10 µM unless noted
[20] = system: SNB-19 CNS; conditions: 10 µM unless noted

Measured: growth

CCCCCCCCC(=O)OCCCC(CCC(CCC1CCCO1)OC(=O)CCCCCCCC)OC(=O)CCCCCCCC (centres undefined)
inactive: [1] 106% | [2] 115% | [3] 109% | [4] 107% | [5] 95.7% | [6] 94.4% | [7] 97.3% | [8] 99.9% | [9] 111% | [10] 103% | [11] 93% | [12] 93.8% | [13] 106% | [14] 85.1% | [15] 102% | [16] 88.2% | [17] 98.6% | [18] 102%

N#C/C(=N\Nc1ccc(Cl)cc1)C(=O)C1CC1
inactive: [1] 74.4% | [2] 63.2% | [3] 31.1% | [4] 84.9% | [6] 40.9% | [7] 59.7% | [9] 52.2% | [10] 53.9% | [11] 67.6% | [12] 56.5% | [13] 40.5% | [14] 54.3% | [16] 32.1% | [17] 67.2% | [18] 53.9%
active: [8] 3.99% | [15] 0.976%

Clc1ccc(Cc2nc3ccccc3s2)cc1
inactive: [1] 98.6% | [2] 98.1% | [19] 74% | [4] 112% | [5] 88.5% | [6] 91.5% | [7] 106% | [8] 97.7% | [9] 98.2% | [10] 88% | [11] 118% | [12] 83.9% | [20] 121% | [13] 79.4% | [14] 63% | [15] 96.9% | [16] 87.7% | [17] 74.3% | [18] 112%

Nc1nc2ncc(CNc3ccc(C(=O)NC(CCC(=O)NC(CCC(=O)NC(CCC(=O)NC(CCC(=O)NC(CCC(=O)O)C(=O)O)C(=O)O)C(=O)O)C(=O)O)C(=O)O)cc3)nc2c(=O)[nH]1 (centres undefined)
inactive: [1] 108% | [2] 97.4% | [3] 90.3% | [4] 112% | [5] 105% | [6] 106% | [7] 99.8% | [8] 105% | [9] 107% | [10] 103% | [11] 107% | [12] 107% | [13] 110% | [14] 100% | [15] 94.7% | [16] 94.5% | [17] 100% | [18] 110%

COc1ccc(C(OCC2OC(n3ccc(NC(=O)c4ccccc4)nc3=O)C(O)C2O)(c2ccccc2)c2ccccc2)cc1 (centres undefined)
inactive: [1] 52.4% | [2] 32.7% | [19] 58.2% | [4] 31% | [5] 54.2% | [6] 41.7% | [7] 42.9% | [8] 64.3% | [9] 40.2% | [10] 20.6% | [12] 34.1% | [20] 54.7% | [13] 33.1% | [14] 22.9% | [15] 24.2% | [16] 43.9% | [17] 46.6% | [18] 55.9%
active: [11] 8.51%

CCOc1cc(F)c([N+](=O)[O-])cc1[N+](=O)[O-]
inactive: [19] 37.9% | [4] 12.4% | [5] 77.6% | [6] 96.9% | [8] 56.5% | [9] 30.5% | [12] 64.5% | [20] 92.2% | [13] 29.6% | [14] 66.4% | [15] 76.7% | [16] 78.2% | [18] 70.1%
active: [2] 0.671% | [3] -19.2% | [11] 2.66% | [17] -44%

O=C1c2ccccc2Cc2cccc(Cl)c21
inactive: [2] 91.5% | [3] 94.2% | [19] 95.4% | [4] 89.7% | [5] 93% | [6] 90.9% | [7] 98.1% | [8] 104% | [9] 111% | [10] 97.4% | [11] 87.7% | [12] 117% | [20] 100% | [13] 101% | [14] 92.9% | [15] 96.2% | [16] 98.9% | [17] 93.9% | [18] 101%

COc1ccc(NC(=O)/C(=C/N2C(=O)/C(=C/c3ccc(OC)c(OC)c3)NC2=S)C(C)=O)cc1
inactive: [1] 96.4% | [19] 73% | [4] 85.6% | [5] 78.3% | [6] 93.9% | [7] 85.1% | [8] 60% | [9] 53.8% | [10] 80.1% | [11] 92.8% | [12] 38.1% | [20] 73% | [14] 62.4% | [15] 68.9% | [16] 53.9% | [17] 58.9% | [18] 77.2%

CCc1oc2ccccc2c1C(=O)c1cc(Br)c(O)c(Br)c1
inactive: [3] 94.8% | [19] 58.9% | [4] 51.6% | [5] 75.4% | [6] 52.8% | [7] 65.5% | [8] 66.2% | [9] 49.7% | [10] 62.5% | [11] 89.3% | [12] 53.7% | [20] 78.4% | [14] 65.5% | [15] 46.1% | [16] 38.9% | [17] 62.3% | [18] 63.9%

CCOC(=O)/C(=C\c1ccc2ccccc2c1)P(=O)(OCC)OCC
active: [4] -23.4% | [11] 3.89% | [16] 9.26% | [17] -55.6%
inactive: [2] 11.8% | [3] 72.1% | [19] 16.3% | [5] 42.6% | [6] 60.1% | [7] 28.9% | [8] 63.8% | [9] 31.7% | [12] 35.2% | [20] 41.8% | [13] 38.2% | [14] 58.5% | [15] 44.4% | [18] 18.7%

O/N=C1\c2ccccc2-c2ccc(F)cc21
inactive: [2] 99.1% | [3] 114% | [19] 88.2% | [4] 111% | [6] 117% | [7] 97% | [8] 110% | [9] 107% | [10] 74.6% | [12] 91.1% | [20] 101% | [13] 106% | [14] 89.1% | [15] 99.1% | [16] 93.8% | [17] 96.6% | [18] 111%

Cc1ccc(N2C(=O)C=CC2=O)cc1
inactive: [1] 119% | [19] 97.6% | [4] 99.7% | [5] 106% | [6] 115% | [7] 112% | [8] 103% | [9] 101% | [11] 96.3% | [12] 89.6% | [20] 95.4% | [13] 102% | [14] 97.4% | [15] 91.2% | [16] 104% | [17] 97.7% | [18] 112%
active: [2] 0.664%

CCCCCCCCCCCCSC(=N)N
active: [2] -40.8% | [19] -30.1% | [9] -5.2% | [10] -21.4% | [11] -64.4% | [12] 8.5% | [13] -10.1% | [17] -70.8%
inactive: [1] 42.8% | [4] 21.5% | [5] 67.8% | [7] 74.9% | [8] 14% | [20] 69% | [14] 33% | [15] 38.5% | [16] 107% | [18] 52.7%

O=C(c1ccc(O)c(Br)c1)c1ccc(O)c(Br)c1
inactive: [1] 87% | [3] 106% | [19] 101% | [4] 107% | [5] 90.6% | [6] 118% | [7] 90.1% | [8] 110% | [10] 104% | [11] 114% | [12] 94.9% | [20] 94.3% | [13] 109% | [14] 101% | [15] 99.4% | [16] 97.1% | [17] 108% | [18] 110%

O=C(c1ccccc1)c1ccc(O)c2ncccc12
inactive: [2] 15% | [3] 56.1% | [19] 38.2% | [4] 41.8% | [5] 34.3% | [6] 74.6% | [7] 21.6% | [8] 17.3% | [9] 35.5% | [10] 25.7% | [11] 96.1% | [12] 58.7% | [20] 38.4% | [14] 32.2% | [15] 26.8% | [16] 33.9% | [17] 31.4% | [18] 68%

CCOC(=O)c1[nH]c(C#N)c(C(=O)OCC)c1C
inactive: [1] 106% | [3] 109% | [19] 102% | [4] 90.5% | [5] 111% | [6] 89.3% | [7] 104% | [8] 104% | [9] 109% | [10] 92.2% | [11] 103% | [12] 96.9% | [20] 106% | [13] 99.1% | [14] 102% | [15] 102% | [16] 91.2% | [17] 107% | [18] 112%

C1=C(c2ccccc2)c2ccccc2C1
inactive: [1] 109% | [2] 88.3% | [4] 106% | [5] 96.6% | [6] 91% | [7] 99.5% | [8] 133% | [9] 92.2% | [10] 87.6% | [11] 105% | [12] 90.9% | [13] 108% | [14] 82.6% | [15] 108% | [17] 89.7% | [18] 116%

CC1OC(OC2C(OC3CCC4(C)C(CCC5(C)C4CC=C4C6CC(C)(C)CCC6(C(=O)O)CCC45C)C3(C)CO)OCC(O)C2O)C(O)C(O)C1O (centres undefined)
active: [16] -94% [100 µM] and -96.7% [100 µM]

From PubChem BioAssay (NCI)
